According to PubChem BioAssay AID624263 (National Center for Advancing Translational Sciences (NCATS), 2012):
Among all 410,000 compounds or so, about 820 (0.2%) were called active. Another 2% or so got no clear call; they are omitted. The call rests on the fitted dose curve; in most records, active means well fitted activation curve with a large enough effect; inconclusive means small, poorly fitted or top-dose-only effect; inactive means flat fitted curve, though single readings scatter; cell line not stated here. The sample as a whole holds a higher share of actives than the screen did.

Experiment: A Quantitative High throughput Screen to Identify Chemical Modulators of PINK1 Expression; further: nearly all actives have a fitted effect of over 65% in size; on activation (PINK1 increase): % of control where 0% means no effect
Details: PINK1 immunofluorescence, high-content cytometry, 24 h; series mostly up to 76.6 µM; activation (PINK1 increase): at the top concentration
Procedure, shortened: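 PINK1 protein level read as immunofluorescence by microplate cytometer in a fixed, stained stable cell line after 24 h exposure to five compound concentrations, with CCCP as control.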
Potency means the concentration at half of the fitted maximal effect.

| Compound | Potency | activation (PINK1 increase) |
| --- | --- | --- |
| COc1ccc(Oc2ncc3nc(-c4ccc(F)cc4)c(=O)n(C)c3n2)cc1 | – | -0.15% (inactive) |
| Cc1nc2cc(NC(=O)[C@@H]3C[C@@H](Sc4ccccn4)CN3Cc3ccccc3C)ccc2s1 | – | 0.376% (inactive) |
| Cc1cnc(C)c(-c2cc(F)c3c(c2)CC(CNC(=O)c2cccc(Cn4cccn4)c2)O3)n1 (stereo not given) | – | 0.0853% (inactive) |
| O=C(N/N=C/c1cccc2cccnc12)[C@H]1C[C@@H]1c1ccccc1 | – | -0.0622% (inactive) |
| Cc1ccc(-c2ccnc(-n3ncc(C(=O)N(C)Cc4cccc5ncccc45)c3C3CC3)n2)o1 | – | 0.511% (inactive) |
| COc1cc(C)c(CN2CCc3nnc(C(C)NC(=O)c4cccnc4)n3CC2)cc1C (stereo not given) | – | 0.397% (inactive) |
| CN(C)c1ccc(C=Nc2ccc(/C=C/c3ccnc4ccccc34)cc2)cc1 | – | -0.636% (inactive) |
| Cc1c(C(=O)NCC2CCCN(C)C2)cnn1-c1nccc(-c2ccco2)n1 (stereo not given) | – | 0.569% (inactive) |
| C/C=C/NNC(=O)Cc1ccc(OC)cc1 | – | 7.35% (inactive) |
| CCCc1cc(=S)n2c([nH]c3ccccc32)c1C#N | 28.2 µM (active) | – |
| Cc1cnc(-n2ncc(C(=O)N3CCN(C(C)C)CC3)c2-c2ccco2)nc1-c1ccc(F)cc1 | – | 1.72% (inactive) |
| COc1ccc2c(c1)CCc1cnc(-n3ncc(C(=O)NCc4cccnc4)c3C3CC3)nc1-2 | – | 0.559% (inactive) |
| N#Cc1cccc(-c2ccc3ncnc(NCc4cccs4)c3c2)c1 | – | -0.262% (inactive) |
| Cc1oc(-c2cccc(NC(=O)c3ccccc3)c2)nc1CNC(=O)c1cnc2ccccn2c1=O | – | 0.787% (inactive) |
| COc1ccc(CCNc2ncnc3sc(C(=O)N4CCCC4)c(C)c23)cc1OC | – | -0.358% (inactive) |
| COC(=O)C1CCCCN1Cc1ccc2c(c1)CN(Cc1cc(OC)c3c(c1)OCO3)CCO2 (stereo not given) | – | 0.531% (inactive) |
| COCCCNC(=O)/C(C#N)=C/c1c(N2CCCCCC2)nc2ccccn2c1=O | – | 0.655% (inactive) |
| CC(C)S(=O)(=O)c1csc(NC(=O)Nc2ccc(Cl)cc2)c1Cl | 15.8 µM (active) | – |
| CCCCN(C)S(=O)(=O)c1ccc(C(=O)Nc2sc3c(c2C(N)=O)CC(C)(C)NC3(C)C)cc1 | – | -2.36% (inactive) |
| CCN(CC)c1ccc(/C=C/c2c(C)cnc3ccc(C)cc23)cc1 | – | 3.71% (inactive) |
| CC(O)(COc1ccccc1)c1ccc2c(c1)CN(Cc1cn[nH]c1-c1ccc(F)cc1)CCO2 (stereo not given) | – | -0.0916% (inactive) |
| CCOc1ccc2c(c1)cc(CN(C(=O)CC)C1CCCCC1)c1nnnn12 | – | -2.48% (inactive) |
| Cc1cc(C(=O)NCC2Cc3cccc(-c4cncnc4)c3O2)c(C)o1 (stereo not given) | – | 0.573% (inactive) |

| Compound | Potency | activation (PINK1 increase) |
| --- | --- | --- |
| Cc1cccc(CNC(=O)c2cnn(-c3nccc(-c4ccccc4F)n3)c2C2CC2)n1 | – | -0.292% (inactive) |
| O=S(=O)(NCCCN1CCOCC1)c1ccc(F)c(Cl)c1 | – | 4.27% (inactive) |
| CC(C)(C)c1ccc(C(=O)C[n+]2cccc3cc(Cl)ccc32)cc1 | – | 5.06% (inactive) |
| CCOC(=O)c1c(NC(=O)c2ccc(S(=O)(=O)N(CC)CC)cc2)sc2c1CCCCC2 | – | -1.12% (inactive) |
| O=c1c2ccccc2nc2n1C1(CCCCC1)Cc1ccccc1-2 | 4.47 µM (active) | – |
| Cc1ccc(OCC(O)CN2CCN(CC(O)COc3ccc(C)cc3Cl)CC2)c(Cl)c1 (stereo not given) | 11.2 µM (active) | – |
| CCC1CN(CCNC(=O)c2cccnc2C)Cc2cc(OC)ccc2O1 (stereo not given) | – | -0.526% (inactive) |
| O=C(NCCN1CCOCC1)c1cnn(-c2nccc(-c3cccs3)n2)c1C1CC1 | – | 1.85% (inactive) |
| COc1ccc(C2=NOC(C(=O)NCc3ccco3)C2)cc1OC (stereo not given) | 12.6 µM (active) | – |
| O=C(NN=Cc1ccccc1O)NN=Cc1ccccc1O | 0.891 µM (active) | – |
| O=C(Nc1ccc(N2CCN(C(=O)c3ccccc3)CC2)c(Cl)c1)c1cccnc1 | – | -3.19% (inactive) |
| Cc1ccc(C(=O)Nc2nc(-c3ccccc3)ns2)cc1 | – | 14.4% (inactive) |
| Cc1cc(C2=NNC(=Nc3ccc(S(=O)(=O)N4CCOCC4)cc3)SC2)c(C)n1CC1CCCO1 (stereo not given) | 35.5 µM (active) | – |
| OC(COc1ccc(F)cc1Cl)CN1CCc2ccccc2C1 (stereo not given) | – | 1.72% (inactive) |
| CCOc1ccc2nc(N3CCCN(CCCn4cccn4)CC3)nc(C)c2c1 | – | -0.633% (inactive) |
| Cc1cc(-c2ccnc(-n3ncc(C(=O)NC(C)(C)CO)c3C3CC3)n2)c(C)s1 | – | 0.0821% (inactive) |
| Cc1cc(C)c(S(=O)(=O)NCCCN2CCOCC2)cc1Br | – | -1.42% [at 38.3 µM] (inactive) |
| O=C(NCC1Cc2cc(F)cc(-c3cnccn3)c2O1)C1COc2ccccc2O1 (stereo not given) | – | 0.603% (inactive) |
| COc1ccccc1C1CN(Cc2ccccc2O)Cc2ccccc2O1 (stereo not given) | – | 0.0982% (inactive) |
| O=C(CSc1nc2cc3c(cc2c(=O)n1CCC1=CCCCC1)OCO3)NCc1ccco1 | – | 11.5% (inactive) |
| Cc1ccc(CNC(=O)Nc2nnc([C@H]3C[C@H](O)[C@@H](CO)O3)s2)cc1 | – | -0.0573% (inactive) |
| CN(C)c1ccc(CN2CCOc3ccc(CN4CCC(O)(c5cccnc5)CC4)cc3C2)cc1 | – | -0.177% (inactive) |
